Data on twelve compounds can be found in PubChem BioAssay (EPA / NIEHS).

Inconclusive results are not listed. Active and inactive are the calls of the source. Rule for the calls: active = hit-call score of the fitted dose curve at least 0.9, where 1 is the maximum; inconclusive = response in the unintended direction; inactive = score below 0.9.

The nature of this test: Tanguay_ZF_120hpf_OTIC_legacy: (Legacy) Oregon State University Tanguay Lab 120 Hour Post-fertilization zebrafish Assay for Otic Vesicle Malformation (AID 2283639). As to the method: Tanguay_ZF_120hpf_legacy is a whole embryo, multiplexed endpoint assay using zebrafish larvae exposed for 120 hours post fertilization on a 96-well plate.Tanguay_ZF_120hpf_OTIC_legacy is one of one assay component(s) measured or calculated from the Tanguay_ZF_120hpf_legacy assay. It is designed to make measurements of zebrafish development as detected with brightfield microscopy of developing zebrafish embryos.Data from the assay component Tanguay_ZF_120hpf_OTIC_legacy was analyzed into 1 assay endpoints. This assay endpoint, Tanguay_ZF_120hpf_OTIC_legacy, was analyzed in the positive analysis fitting direction relative to DMSO as the negative control and baseline of activity. Using a type of morphology reporter, gain-of-signal activity can be used to understand changes in developmentals as they relate to the whole embryo. To generalize the intended target to other relatable targets, this assay endpoint is annotated to the zebrafish development intended target family, where the subfamily is otic vesicle morphogenesis.
Zebrafish husbandry: Tropical 5D wild-type adult zebrafish were housed in at an approximate density of 1000 per 100 gallon tank at the Sinnhuber Aquatic Research Laboratory, Oregon State University, Corvallis, OR. Each tank was kept at standard laboratory conditions of 28C on a 14-h light/10-h dark photoperiod in fish water consisting of reverse osmosis water supplemented with a commercially available salt (Instant Ocean). Spawning funnels were placed into the tanks the night prior, and embryos were collected and staged. […] Ten microliters of each row of dilution plate 2 was added to 2 exposure plates. The final DMSO concentration used was 0.64% (vol/vol). Thirty-two embryos were also exposed to 5uM trimethyltin chloride (positive control). Plates were sealed to prevent evaporation and foil covered to reduce light exposure and kept in a 28C incubator. Embryos were statically exposed until 120 hpf. At 24 hpf, embryos were assessed for photomotor response using a custom photomotor response analysis tool (PRAT) and for developmental toxicity endpoints (MO24: mortality at 24 hpf, DP: developmental progression, SM: spontaneous movement, and NC: notochord distortion). At 120 hpf, locomotor activity was measured using Viewpoint Zebralab and assessed for 18 endpoints. Zebrafish acquisition and analysis program (ZAAP), a custom program designed to inventory, acquire, and manage zebrafish data, was used to collect developmental endpoints as either present or absent (i.e., binary responses were recorded). If mortality occurred for an embryo (at either 24 or 120 hpf), the non-mortality endpoints were not measured.
Regarding `Oc1cc(Cl)c(Cl)cc1Cl`, the outcome was inactive.

Consider `O=C(N[C@H]1CN2CCC1CC2)c1ccc2c(c1)OCCO2`, for which the outcome was inactive.

On to `N#Cc1cccnc1`, for which the outcome was inactive.

On to `O=C(O)C1(c2ccc3c(c2)OC[C@H](Cc2ccc(-c4ccccc4)cc2)[C@H]3O)CCCC1`, for which the compound was classed as inactive.

In the case of `CC(C)(C)c1ccccc1O`, the outcome was inactive.

In the case of `OCCN(CCO)CCO`, the result was inactive.

In the case of `Oc1c(Cl)cc(Cl)cc1Cl`, the result was inactive.

With `CCCCCCCCCCCCc1cccc(S(=O)(=O)O)c1`, the result was inactive.

On to `Clc1cccc(Cl)c1`, for which the result was inactive.

For the compound `CC(C)O.CC(C)O.OCCN(CCO)CCO.OCCN(CCO)CCO.[Ti]`, the compound was classed as inactive.

`Cc1cc(C)cc(C)c1`: the call was inactive.

Consider `Clc1cccc(Cl)c1Cl`, for which the compound was classed as inactive.
